Data from PubChem BioAssay (NCATS).
Results filed as inconclusive are left out. A call without a number means that no potency is given here. The source made the active and inactive calls. The call rests on the fitted dose curve; in most records, active means well fitted curve in the direction sought with a large enough effect; inconclusive means small, poorly fitted or top-dose-only effect, or another doubt; inactive means no such curve, though single readings can be large; an effect the other way counts as inactive or inconclusive.

molecular target: Calcium and integrin-binding protein 1 (Homo sapiens) (UniProt Q99828); assay: Confirmatory qHTS for Identification of Calcium Integrin Binding Protein 1 (CIB1) Competitor (AID 1508617); conditions: CIB1 binding competition assay, biochemical qHTS; series mostly up to 114 µM; further: nearly all actives have a fitted effect of over 65% in size
Sequence (Q99828 whole entry, looked up): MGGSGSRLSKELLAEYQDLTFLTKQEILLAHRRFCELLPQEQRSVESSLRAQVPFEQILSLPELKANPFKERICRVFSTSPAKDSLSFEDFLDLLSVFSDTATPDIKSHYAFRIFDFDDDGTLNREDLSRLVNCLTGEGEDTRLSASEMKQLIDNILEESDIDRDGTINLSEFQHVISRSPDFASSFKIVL
Procedure, shortened: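 Binding competition between test compounds and fluorescent alphaIIb peptide for 1 uM CIB1-GST is monitored by FP at 480/540 nm. Final compound range is up to 114 uM; unlabeled peptide serves as reference competitor.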
Potency means the concentration at half of the fitted maximal effect.

Row | SMILES | Potency
1 | Cc1cc(NS(=O)(=O)c2ccc(NC(=O)Cc3ccc(F)c(Cl)c3)cc2)no1 | inactive
2 | CSc1cc2c(s1)c1cnn(Cc3cccc(N)c3)c(=O)c1n2C | 39.8 µM (active)
3 | COC(=O)c1ccc(O)c2ncc(-c3ccc(C(=O)NCCCN(C)C)cc3)cc12 | inactive
4 | Cc1ccc2nc3sc(C(=O)NCc4ccco4)cc3cc2c1 | inactive
5 | c1ccc(-n2ccc(-c3nnc4n3CCCCC4)c2)cc1 | 50.1 µM (active)
6 | O=[S+]([O-])(NCc1nccs1)c1ccc(Nc2nc(-c3ccccc3)cs2)cc1 | 50.1 µM (active)
7 | NC[C@@H](O)c1ccc(O)c(O)c1 | inactive
8 | N#Cc1ccc(NS(=O)(=O)c2ccc(NC(=O)Cc3ccc(F)c(Cl)c3)cc2)cc1 | inactive
9 | CN(C(=O)c1cccs1)c1cccnc1 | 31.6 µM (active)
10 | CC(C)c1nc(Nc2nc3ccccc3o2)nc2c1CCCC2 | inactive
11 | O=C(O)c1ccc(O)c2ncc(-c3n[nH]nc3-c3ccccc3)cc12 | inactive
12 | N#Cc1ccc(N[S+](=O)([O-])c2ccc(Nc3nc(-c4ccccc4)cs3)cc2)cc1 | 44.7 µM (active)
13 | NS(=O)(=O)c1ccc(Nc2nc(-c3ccccc3)cs2)cc1 | 50.1 µM (active)
14 | Cc1ccc(CNc2ncnc3ccc(-c4ccc([C@@H](C)O)o4)cc23)o1 | inactive
15 | CC(C)(C)OC(=O)CC(=O)NNC(=O)c1nc2ccccc2[nH]1 | inactive
16 | CC(OC(=O)c1ccc(S(C)(=O)=O)c([N+](=O)[O-])c1)C(=O)NC1C2CC3CC(C2)CC1C3 (stereo not given) | inactive
17 | O=[S+]([O-])(Nc1nccs1)c1ccc(NCc2cc(Cl)cc(Br)c2O)cc1 | inactive

Row | SMILES | Potency
18 | CC1(C)N=C(Nc2nc3ccccc3o2)NC2=C1C(=O)CCC2 | inactive
19 | CC(=O)NC(c1cccs1)c1cc(Br)c2cccnc2c1O (stereo not given) | inactive
20 | Cc1ccc(S(=O)(=O)Nc2ccc(Br)cc2C(=O)Nc2nc(-c3ccccc3)cs2)cc1 | inactive
21 | O=C(NCCCN1CCNCC1)c1cccc(-c2cc(O)c3ncccc3c2)c1 | inactive
22 | NC(=O)C1CCN(c2ncc(Br)s2)CC1 | 50.1 µM (active)
23 | CCc1ccc(NC(=O)C(=O)NNC(=O)c2cccs2)cc1 | inactive
24 | Cc1ccsc1C1N=C(Nc2nc3ccccc3o2)NC2=C1C(=O)CCC2 (stereo not given) | inactive
25 | C/C(=C\c1ccc2c(c1)OCO2)C1Nc2cccc3cccc(c23)N1 | inactive
26 | CCOC(=O)c1[nH]c2c(c1C)C(=S)CC(c1ccco1)C2 (stereo not given) | 39.8 µM (active)
27 | O=S(=O)(Nc1nccs1)c1ccc(Nc2nc(-c3ccccc3)cs2)cc1 | 50.1 µM (active)
28 | NC(=O)c1ccc(O)c2ncccc12 | inactive
29 | N#Cc1ccc(NS(=O)(=O)c2ccc(NC(=O)Cc3ccc(Cl)c(Cl)c3)cc2)cc1 | inactive
30 | CC1(C)OB(c2ccc(O)c3ncc(N4CCNCC4)cc23)OC1(C)C | 31.6 µM (active)
31 | Cc1ccc(C(=O)NC(c2ccco2)c2cc(Cl)c3cccnc3c2O)cc1 (stereo not given) | inactive
32 | O=C(O)c1ccccc1SC1=NS(=O)(=O)c2ccccc21 | inactive
33 | Cc1ccc(S(=O)(=O)Nc2cc3c(cc2C(=O)Nc2nc(-c4ccccc4)cs2)OCO3)cc1 | inactive
34 | O=C(Nc1nc(-c2ccccc2)cs1)c1ccncc1NS(=O)(=O)c1cccc2cccnc12 | 35.5 µM (active)

molecular target: Calcium and integrin-binding protein 1 (Homo sapiens) (UniProt Q99828); assay: Primary qHTS for Identification of Calcium Integrin Binding Protein 1 (CIB1) Competitor (AID 1508620); conditions: CIB1-GST / FITC-alphaIIb peptide fluorescence polarization; series mostly up to 114 µM
Procedure, shortened: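 Fluorescence polarization competition: CIB1-GST (1 uM final) preincubated with compound 15 min at room temperature, then FITC-labeled alphaIIb peptide (100 nM final) added for another 15 min. Polarization read at Ex 480/Em 540.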

Row | SMILES | Potency
35 | Cc1noc(-c2sc3c(c2-c2nc4ccccc4s2)CCNC3)n1 | inactive
36 | CC1(C)CCC(C)(C)c2cc([S+](=O)([O-])N3CCN([S+](=O)([O-])c4c(F)cccc4F)CC3)ccc21 | inactive
37 | O=C(Nc1ccc2ccccc2c1)Nc1nnc(Br)s1 | inactive
38 | Cc1ccc2nc3sc(C(=O)NCc4ccco4)cc3cc2c1 | inactive
39 | c1ccc(-n2ccc(-c3nnc4n3CCCCC4)c2)cc1 | 79.4 µM (active)
40 | NC[C@@H](O)c1ccc(O)c(O)c1 | inactive
41 | CN(C(=O)c1cccs1)c1cccnc1 | 50.1 µM (active)
42 | O=C(O)c1ccc(O)c2ncc(-c3n[nH]nc3-c3ccccc3)cc12 | inactive
43 | O=S(=O)(Nc1nccs1)c1ccc(NCc2cc(F)ccc2O)cc1 | inactive
44 | Cc1ccc(CNc2ncnc3ccc(-c4ccc([C@@H](C)O)o4)cc23)o1 | inactive
45 | CC(=O)NC(c1cccs1)c1cc(Br)c2cccnc2c1O (stereo not given) | inactive
46 | O=C(NCCCc1cnc[nH]1)NCCCN(Cc1ccc(Cl)c(Cl)c1)c1ccc(Br)cn1 | inactive
47 | NC(=O)C1CCN(c2ncc(Br)s2)CC1 | 39.8 µM (active)
48 | O=S(=O)(Nc1nccs1)c1ccc(Nc2nc(-c3ccccc3)cs2)cc1 | 50.1 µM (active)
49 | CC1(C)OB(c2ccc(O)c3ncc(N4CCNCC4)cc23)OC1(C)C | 50.1 µM (active)
50 | O=C(O)c1ccccc1SC1=NS(=O)(=O)c2ccccc21 | inactive
